Measured values from PubChem BioAssay (NCATS).
“And” between values parts separate entries of the source, which are not always exact repeats. Equal values may be shown once. Inconclusive results are not listed. Where a structure was tested more than once in an assay, its records may differ in their call. The source made the active and inactive calls. Calls follow the shape of the dose curve; as a rule, active = well fitted curve in the direction sought with a large enough effect; inconclusive = small, poorly fitted or top-dose-only effect, or another doubt; inactive = no such curve, though single readings can be large; an effect the other way counts as inactive or inconclusive.

Assays:
[1] = Viability qHTS for spleen associated tyrosine kinase inhibitor (SYKi) naive MV4-11 cells (AID 1963823); also: nearly all actives have a fitted effect of over 40% in size
How it was run: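 qHTS, SYK inhibitor-naive MV4-11; 500 cells/well; 72 hr compound exposure, 37 C; CellTiter-Glo added, 10 min RT; luminescence read.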

[2] = Viability qHTS for spleen associated tyrosine kinase inhibitor (SYKi) drug resistant MV4-11 cells (AID 1963824); also: nearly all actives have a fitted effect of over 35% in size
How it was run: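 SYK inhibitor-resistant MV4-11 AML cells, 500 per well, added to predispensed compounds and incubated 72 hr at 37 C, 5% CO2. Viability measured by CellTiter-Glo luminescence after 10 min at room temperature.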

[3] = Quantitative highthroughput screen to assess conditional lethalithy of NOMO1 cells grown in Human Plasma-Like Medium with dialyzed fetal bovine serum (HPLM+ds) (AID 1963878); also: nearly all actives have a fitted effect of over 35% in size
How it was run: (§1)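 Each medium arm—HPLM with 10% dialyzed FBS, or RPMI1640 with 5 mM glucose and 10% untreated or dialyzed FBS—was screened against an 11-point, 3-fold compound titration for 48 h at 37 °C, with CellTiter-Glo luminescence as endpoint.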

[4] = Quantitative highthroughput screen to assess conditional lethalithy of SEM cells grown in Human Plasma-Like Medium with dialyzed fetal bovine serum (HPLM+ds) (AID 1963882); also: nearly all actives have a fitted effect of over 35% in size; as to Viability: series mostly up to about 46 µM
How it was run: as §1

[5] = Quantitative highthroughput screen to assess conditional lethalithy of SEM cells grown in RPMI1640 with unreated serum (RPMI+s) (AID 1963883); also: nearly all actives have a fitted effect of over 35% in size;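 as to Viability: 100% = DMSO wells and 0% = empty wells without cells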
How it was run: as §1

[6] = Quantitative highthroughput screen to assess conditional lethalithy of P12 Ichikawa cells grown in Human Plasma-Like Medium with dialyzed fetal bovine serum (HPLM+ds) (AID 1963879); details: Potency: viability; also: nearly all actives have a fitted effect of over 35% in size; as to Viability: series mostly up to about 46 µM
How it was run: as §1

[7] = Quantitative highthroughput screen to assess conditional lethalithy of P12 Ichikawa cells grown in RPMI1640 with dialyzed fetal bovine serum (RPMI+ds) (AID 1963880); details: Potency: P12-Ichikawa viability; also: nearly all actives have a fitted effect of over 35% in size;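 as to Viability: 100% = DMSO wells and 0% = empty wells on each plate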
How it was run: as §1

[8] = Quantitative highthroughput screen to assess conditional lethalithy of P12 Ichikawa cells grown in RPMI1640 with untreated serum (RPMI+s) (AID 1963881); details: Potency: viability; also: nearly all actives have a fitted effect of over 35% in size;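 as to Viability: series mostly up to about 46 µM; 100% = DMSO wells and 0% = empty wells without cells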
How it was run: as §1

[9] = Cellular viability qHTS for adrenocortical cancer (ACC) cell line SW-13 (AID 1963989); details: SW-13 ACC cells viability, CellTiter-Glo, 48 h; activity (max response): stronger effect = lower value; also: nearly all actives have a fitted effect of over 65% in size;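 as to activity (max response): cells grown in serum-free medium with ITS supplement; % is scaled to controls: 0 for no effect and ±100 for the full control effect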
How it was run: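 Luminescent ATP read-out (CellTiter-Glo, 20 min at room temperature) measured metabolically competent SW-13 cells after 48 h compound treatment. Final concentrations spanned up to 46 uM; bortezomib served as positive control.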

[10] = Cellular viability qHTS for adrenocortical cancer (ACC) cell line NCI-H295R (AID 1963990); also: nearly all actives have a fitted effect of over 60% in size
How it was run: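 IC50 and maximal efficacy derive from four-parameter logistic modelling of titration curves, with reads scaled between DMSO-only wells (0%) and doxorubicin hydrochloride (100% inhibition). Compounds spanned up to 46 uM over 48 h.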

[11] = Quantitative highthroughput screen to assess conditional lethalithy of SEM cells grown in RPMI1640 with dialyzed fetal bovine serum (RPMI+ds) (AID 1963884); also: nearly all actives have a fitted effect of over 35% in size;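 as to Viability: series mostly up to about 46 µM; 100% = DMSO control wells and 0% = empty wells without cells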
How it was run: as §1
Potency is read from the fitted curve at half-maximal effect.

SMILES	Potency [1]	Potency [2]	Potency [3]	Potency [4]	Potency [5]	Potency [6]	Potency [7]	Potency [8]	Potency [9]	Potency [10]	Potency [11]	activity (max response) [9]
Nc1nc(N)c2nc(-c3cccc(O)c3)c(-c3cccc(O)c3)nc2n1	13 µM (active)	14.6 µM (active)	10.5 µM (active)	10.5 µM (active)	18.7 µM (active)							
CCC[C@H](Nc1nc(-c2ccc(NC(=O)NCC)c(OC)c2)ncc1C)c1cccnc1	0.0742 µM (active)	0.118 µM (active)		0.0418 µM (active)		0.0418 µM (active)	0.0418 µM (active)	0.0418 µM (active)	0.224 µM (active)			
CNCCCC12CCC(c3ccccc31)c1ccccc12	18.8 µM (active) and 14.6 µM (active)	18.4 µM (active)	18.7 µM (active)		inactive		18.7 µM (active)	18.7 µM (active)		23.1 µM (active) and 25.1 µM (active)		
Cn1cnc2c1c(=O)[nH]c(=O)n2C	inactive	inactive	20.9 µM (active)		18.7 µM (active)					inactive	23.5 µM (active)	4.02% (inactive) and 2.06% (inactive)
CN[C@H]1CCc2cc(OC)c(OC)c(OC)c2-c2ccc(OC)c(=O)cc21	0.0934 µM (active)	0.0934 µM (active)		0.0066 µM (active)	0.0083 µM (active)	0.0118 µM (active)	0.0105 µM (active)	0.0105 µM (active)	0.1 µM (active)	0.0891 µM (active)	0.0074 µM (active)	
COc1cccc2c(NCc3ccccc3)nc(-n3c(N)nc4ccccc43)nc12	2.35 µM (active)	2.91 µM (active)		9.35 µM (active)	5.9 µM (active)	16.6 µM (active)	18.7 µM (active)	16.6 µM (active)	3.16 µM (active)	5.62 µM (active)		
Cn1cnc(-c2cc3nccc(Oc4ccc(NC(=S)NC(=O)Cc5ccccc5)cc4F)c3s2)c1	0.0259 µM (active)	36.6 nM (active) and 166 nM (active)		0.59 µM (active)		23.5 µM (active)	18.7 µM (active)	18.7 µM (active)	22.4 µM (active)		0.0662 µM (active)	
CN[C@@H]1CN(c2ccc3c(=O)c(C(=O)O)cn(-c4nccs4)c3n2)C[C@@H]1OC	0.407 µM (active)	0.512 µM (active)		6.45 µM (active)	1.44 µM (active)	14.4 µM (active)	8.12 µM (active)	6.45 µM (active)			2.04 µM (active)	-14.5% (inactive)
NC(=O)Nc1cc(-c2ccc(CN3CCOCC3)cc2)sc1C(N)=O	0.209 µM (active)	0.468 µM (active)		0.132 µM (active)	0.118 µM (active)	0.118 µM (active)	0.118 µM (active)	0.118 µM (active)		5.01 µM (active)	0.105 µM (active)	-17.8% (inactive)
CC(C)n1cnc2c(NCCc3ccc(O)cc3)nc(-c3csc4ccccc34)nc21	14.8 µM (active)	14.8 µM (active)		13.2 µM (active)	7.43 µM (active)	3.72 µM (active)	13.2 µM (active)	14.8 µM (active)		inactive	5.26 µM (active)	
Cn1cnc2c(F)c(Nc3ccc(Br)cc3F)c(C(=O)NOCCO)cc21	0.206 µM (active)	0.146 µM (active)				inactive	inactive	inactive	17.8 µM (active)	inactive		
Cc1cc(Nc2cc(N3CCN(C)CC3)nc(Sc3ccc(NC(=O)C4CC4)cc3)n2)n[nH]1	0.0461 µM (active)	0.0291 µM (active)		0.418 µM (active)	0.372 µM (active)	0.332 µM (active)		0.296 µM (active)		15.8 µM (active)	0.332 µM (active)	
C[C@H](NC(=O)C(=O)Nc1ccccc1C(C)(C)C)C(=O)N[C@@H](CC(=O)O)C(=O)COc1c(F)c(F)cc(F)c1F	2.35 µM (active)	1.86 µM (active)		5.26 µM (active)	5.9 µM (active)	20.9 µM (active)		14.8 µM (active)			5.26 µM (active)	
Nc1cccc(-c2cc3c(Oc4cccc(O)c4)ncnc3[nH]2)c1	1.66 µM (active)	2.91 µM (active) and 3.32 µM (active)		16.6 µM (active)		16.6 µM (active)			3.16 µM (active)	8.91 µM (active)		
Oc1ccc(-c2ccc(-c3cc(Nc4cccc(CNC5CC5)c4)n[nH]3)cc2)c(O)c1	0.833 µM (active)	0.461 µM (active)		1.66 µM (active)	4.69 µM (active)	2.35 µM (active)		2.35 µM (active)	25.1 µM (active)	10 µM (active)	7.43 µM (active)	
Oc1ccc([C@@H]2Oc3ccc(O)cc3[C@@H]3CCC[C@@H]32)cc1	5.8 µM (active)	4.61 µM (active)				13.2 µM (active)		11.8 µM (active)		7.08 µM (active)	10.5 µM (active)	
Cn1c(Nc2ccc(C(F)(F)F)cc2)nc2cc(Oc3ccnc(-c4ncc(C(F)(F)F)[nH]4)c3)ccc21	2.91 µM (active)	1.3 µM (active)		9.35 µM (active)	4.69 µM (active)		18.7 µM (active)	14.8 µM (active)		inactive		-8.43% (inactive)
COC1=C(OC)C(=O)C(CCCCCCCCCCO)=C(C)C1=O	10.6 µM (active)	10.6 µM (active) and 13.2 µM (active)		inactive	inactive	inactive			4.11 µM (active) and 25.1 µM (active)	2.91 µM (active) and 5.01 µM (active)		

SMILES	Potency [1]	Potency [2]	Potency [3]	Potency [4]	Potency [5]	Potency [6]	Potency [7]	Potency [8]	Potency [9]	Potency [10]	Potency [11]	activity (max response) [9]
CC(C)(O)CC(=O)NCCn1ccc2ncnc(Nc3ccc(Oc4cccc(C(F)(F)F)c4)c(Cl)c3)c21	14.6 µM (active) and 16.6 µM (active)	9.2 µM (active) and 6.61 µM (active)			20.9 µM (active)	9.35 µM (active)			14.1 µM (active)			
Cc1ccc(C(N)=O)cc1Nc1nccc(-c2cn(C(C)C)c3cnccc23)n1	0.0231 µM (active)	0.0517 µM (active)		3.32 µM (active)	3.72 µM (active)				8.91 µM (active)		2.09 µM (active)	
O=C(Nc1cccc(C(F)(F)F)c1)Nc1cc(S(=O)(=O)NC2CC2)ccc1-c1ccsc1	14.8 µM (active)	7.42 µM (active)				inactive				31.6 µM (active)		
CN1CCN(c2c(F)cc3c(=O)c(C(=O)O)cn4c3c2OCN4C)CC1	inactive	inactive				inactive		inactive		inactive		-1.01% (inactive)
CC(C)C[C@H](NC(=O)c1cc2ccccc2s1)C(=O)N1CCN(C(=O)[C@H](CO)NS(=O)(=O)c2ccc(Cl)cc2Cl)CC1	20.9 µM (active)	16.6 µM (active)				inactive		inactive				
Cc1ccc(S(=O)(=O)OCC(=O)Nc2ccc(C(=O)O)c(O)c2)cc1	inactive	inactive			16.6 µM (active)	23.5 µM (active)				inactive		6.62% (inactive)
N#Cc1c(NC(=O)c2cccc3ccccc23)sc2c1CCCC2	0.116 µM (active)	0.186 µM (active)		0.469 µM (active)	0.418 µM (active)	0.59 µM (active)		0.662 µM (active)	0.282 µM (active)	0.562 µM (active)	0.372 µM (active)	
Oc1cc(-c2nc(-c3ccccc3)[nH]c2-c2ccncc2)ccc1Cl	6.51 µM (active)	5.9 µM (active) and 3.66 µM (active)		inactive		16.6 µM (active)			17.8 µM (active)	28.2 µM (active)		
CN(C)c1nc(Cc2ccc(NC(=O)c3ccc4ccccc4c3)cc2)nc(Cl)c1CC(=O)O	inactive	inactive		inactive	inactive			2.96 µM (active)				
NCCCCNCCCN	5.9 µM (active)	5.9 µM (active)		11.8 µM (active)	13.2 µM (active)		23.5 µM (active)	18.7 µM (active)		inactive	11.8 µM (active)	4.66% (inactive)
COc1ccccc1N1CCN(CC(O)COc2cccc3ccccc23)CC1 (stereo not drawn)	inactive	inactive				inactive		13.2 µM (active)		inactive		-10.8% (inactive)
O=C(O)C1(Cc2cccc(Nc3nccs3)n2)CCC(Oc2cccc(Cl)c2F)CC1 (stereo not drawn)	0.517 µM (active)	461 nM (active) and 468 nM (active)		2.96 µM (active)	3.32 µM (active)	2.35 µM (active)		2.64 µM (active)				
Clc1cccc(-c2nnnn2Cc2cccnc2)c1Cl	inactive	inactive				7.43 µM (active)		1.32 µM (active)				
Cc1c(CN2CCN(S(C)(=O)=O)CC2)sc2c(N3CCOCC3)nc(-c3cnc(N)nc3)nc12	0.146 µM (active)	0.366 µM (active)				0.418 µM (active)			0.891 µM (active)	0.794 µM (active)		
CCn1cc(C(=O)O)c(=O)c2cc(F)c(N3CCN(C)CC3)cc21	inactive	inactive and 16.6 µM (active)		inactive	inactive		4.69 µM (active)	4.18 µM (active)		inactive	inactive	10.8% (inactive) and 4.42% (inactive)
C[C@@H]1COCCN1c1cc(=O)n2c(n1)N(Cc1cncc(Cl)c1)[C@H](C(F)(F)F)CC2	6.51 µM (active)	4.11 µM (active)					9.33 µM (active)	9.33 µM (active)		inactive		2.98% (inactive)
Nc1ncnc2c1c(-c1cnc3[nH]ccc3c1)nn2C1CCCC1	920 nM (active) and 590 nM (active)	1.16 µM (active) and 1.18 µM (active)		5.26 µM (active)	3.72 µM (active)		1.48 µM (active)		5.01 µM (active)	2.82 µM (active)	5.9 µM (active)	
